# From PubChem
# Compounds with a hit are over-represented: about 4.7% of the library has one in this group of screens.
# D1 agonist: human D1 receptor agonism | actives 1% (n = 360,000) | HEK293 T-REx D1 cells, calcium flux, agonist mode | AID 504660 | P21728 | activation, % at 2 µM; also: 0% is about no effect
#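 Tetracycline-induced HEK293 TREx D1 cells, force-coupled to calcium signalling, were dye-loaded with a no-wash calcium kit. Compound was pin-added after a 10 s baseline. Fluorescence was read kinetically at 1 cycle/s for 180 s, with calcium rises flagged as agonism.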
# TRHR ag: activates the human TRH receptor; TRHR cells, calcium flux fluo-8, FDSS agonist mode; P34981; actives 0.18% (n = 360,000); activation, % at 2 µM; also: 0% is about no effect
# Target sequence (P34981 whole entry, looked up): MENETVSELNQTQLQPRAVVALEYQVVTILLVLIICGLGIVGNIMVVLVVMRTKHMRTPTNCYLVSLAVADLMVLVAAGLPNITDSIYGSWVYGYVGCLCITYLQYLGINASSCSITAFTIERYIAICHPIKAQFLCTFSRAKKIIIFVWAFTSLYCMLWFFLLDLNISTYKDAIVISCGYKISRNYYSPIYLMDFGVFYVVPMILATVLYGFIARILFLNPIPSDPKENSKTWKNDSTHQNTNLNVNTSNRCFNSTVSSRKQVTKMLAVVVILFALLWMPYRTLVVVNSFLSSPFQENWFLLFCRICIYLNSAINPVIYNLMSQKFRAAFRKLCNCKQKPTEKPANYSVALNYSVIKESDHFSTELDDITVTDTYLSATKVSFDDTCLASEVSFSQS
#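 Fluo-8-loaded TRHR cells; 10 s baseline, compound added, kinetic Ca2+ fluorescence read 1/s, agonist mode.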
# D1 antagonist: blocks dopamine activation of the human D1 receptor; P21728; HEK293 TREx D1 cells, calcium flux, dopamine EC80; stronger effect = lower value; activity change, negative = inhibition, % at 10 µM; actives 3.2% (n = 360,000); in the data active = activity change below about -30%; also: % is scaled to controls: 0 for no effect and ±100 for the full control effect
#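 Antagonism measured as reduced calcium response to an EC80 dopamine addition following 180 s compound pre-read; cells were inducible HEK293 Trex D1 plated overnight at 30 C, read kinetically at 1 cycle/sec.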
# D1 PAM: enhances dopamine response at the human D1 receptor. P21728. HEK293 TREx D1 cells, calcium flux, dopamine EC20 potentiation. potentiation, % at 10 µM. actives 0.036% (n = 360,000); in the data active = potentiation above about 30%; also: 0% is about no effect
# TRHR enhancer: allosterically enhances the human TRH receptor; P34981; TRHR cells, fluo-8 calcium fluorescence, EC20 TRH enhancement; enhancement, % at 2 µM; actives 0.66% (n = 360,000); AID 493056; in the data active = enhancement above about 30%; also: 0% is about no effect
#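 Enhancer read-out: after compound pinning and an initial kinetic agonist-mode read, an EC20 of TRH (10 nM final) was injected and fluo-8 calcium signal (Ex 480/Em 530) followed at 1 s/cycle for 100 cycles in TRHR-expressing cells.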
# * marks the source's active call; other numbers are inactive results; ! = repeats disagree. Rule as the data show it, unless noted: active = activation above about 30%; inactive = the rest.
SMILES,D1 agonist,TRHR ag,D1 antagonist,D1 PAM,TRHR enhancer
CCCn1c(SCC(=O)NC2CCCCC2)nnc1C1CC1,2.1,0.3,15.9,-5.3,33.0*
Cc1nc2ccc(NC(=O)CCS(=O)(=O)c3ccc(Cl)cc3)cc2s1,11.6,0.3,-36.4*,-3.0,-1.4
Cc1ccc(-c2nonc2NC(=O)c2ccc(F)cc2)cc1C,-0.4,0.0,-3.5,0.1,-2.6
CN1CCN(CCCNC(=O)Cn2ncc3c4ccccc4n(C)c3c2=O)CC1,1.6,0.9,-3.1,3.0,-4.5
Cc1ccc(CN2CCC(CNC(=O)Nc3c(C)cccc3C)C2)cc1 (stereo unspecified),-1.4,0.0,0.4,-0.2,3.8
Cc1ccccc1Nc1nc(N)c(C(=O)c2ccccc2Cl)s1,95.5*,-0.3,-48.2*,-3.0,3.8
O=C(Nc1cccc(F)c1)Nc1ccc2c(c1)CCC2,20.3,1.4,-84.3*,-9.7,4.9
Cc1cc(=O)n2cc(-c3ccccc3)nc2[nH]1,1.1,0.2,-10.6,-5.3,1.6
O=C(NCCC(=O)N1CCN(S(=O)(=O)c2ccccc2Cl)CC1)Nc1ccccc1,1.6,1.2,-24.7,0.8,2.3
CC(C)C[C@H](NC(=O)OC(C)(C)C)c1nnc(SCc2cccc(F)c2)o1,30.6*,0.1,-13.4,6.2,4.0
CC(=O)c1nc2ccccc2n1S(=O)(=O)c1ccc(C)cc1,3.3,0.4,-5.9,7.0,-6.6
CCOc1c(CC2C(=O)Nc3ccc(Br)cc32)cccc1OC (stereo unspecified),68.7*,-2.7,-41.0*,-2.5,9.4
Cc1ccc(NC(=S)Nc2ccc(OC(F)F)c(Cl)c2)cc1Cl,22.9,0.4,-21.9,-11.6,-4.1
COc1ccc(S(=O)(=O)Nc2ccc(F)c(F)c2)cc1C(=O)N1CCOCC1,2.8,-0.5,-5.9,-5.5,-6.1
O=C1C(Cl)=C(NCCCO)C(=O)c2ccccc21,2.3,-0.3,-0.1,-4.8,27.6
CCn1c(=O)c2sccc2n2c(CCCC(=O)Nc3ccc(OC)c(OC)c3)nnc12,0.9,0.2,1.2,-3.4,-6.1
Cn1c(/C(C#N)=C/c2ccc(O)cc2)nc2ccccc21,1.7,0.7,-1.8,-0.5,3.5
Cc1[nH][nH]c(=O)c1C(c1c(C)[nH][nH]c1=O)c1cn(Cc2ccc(F)cc2)c2ccccc12,-1.2,1.1,-31.8*,-1.2,3.3
Cc1c(NS(=O)(=O)c2cc(Br)cc3c2N(C(=O)C2CC2)CC3)c(=O)n(-c2ccccc2)n1C,1.8,-0.2,6.1,-2.9,3.3
Clc1nssc1=Nc1ccc(Br)cc1,33.9*,0.9,-10.9,-5.8,2.5
COc1ccc(NS(=O)(=O)c2ccc3c(c2)CCN3C(=O)C2CC2)cc1OC,16.7,-0.4,-32.8*,-2.9,-4.7
O=C(NCCN1CCCCC1)Nc1ccc(F)cc1F,-1.4,0.3,-29.6,3.8,36.9*
COc1ccc2nc(NC(=O)c3cccc(-c4cc5ccccc5oc4=O)c3)sc2c1,1.7,1.1,-33.1*,-7.5,-0.4
CN=c1scc(-c2ccccc2F)n1/N=C/c1ccc(O)c(O)c1O,18.5,-0.8,-40.6*,-9.7,-0.4
COc1cccc(N2CN(CCc3ccccc3)CNC2=S)c1,2.6,-1.0,-30.3*,-5.8,-2.8
SMILES,D1 agonist,TRHR ag,D1 antagonist,D1 PAM,TRHR enhancer
Cc1cccc(-c2noc(CN(C(C)C)S(=O)(=O)c3ccc(Br)cc3)n2)c1,34.4*,4.5,-15.1,6.5,-11.3
O=C(N/N=C/c1ccco1)c1cc(-c2cccc3ccccc23)n[nH]1,-2.0,0.4,13.5,2.3,35.8*
CCN(c1cc(C)cc(C)c1)S(=O)(=O)c1nnc(NC(=O)c2cccc(F)c2)s1,3.1,0.5,-8.0,-0.9,-1.5
Cc1cc(Br)ccc1NC(=O)CNC(=O)c1cnn(C)c1,1.8,0.0,13.8,-5.3,-2.2
CNNC(=S)Nc1cccc(C(F)(F)F)c1,-0.1,0.1,2.9,-1.1,-1.5
CN(Cc1nccs1)C(=O)c1ccc(OC2CCN(CCc3ccccc3)CC2)cc1,5.6,1.2,-53.6*,-11.2,4.7
Cc1ccc(S(=O)(=O)N2CCCC(C(=O)NCc3ccco3)C2)cc1Cl (stereo unspecified),-0.6,0.1,4.7,2.2,2.6
